Drawing on PubChem BioAssay (Tox21), this text covers Potency for eight compounds.

Test [1] can be described thus: Nuclear factor erythroid 2-related factor 2/antioxidant responsive element (Nrf2/ARE) small molecule agonists: qHTS cell viability counter screen in human keratinocytes (AID 1919968; active = well fitted curve in the direction sought with a large enough effect in the repeat runs; an effect the other way counts as inactive or inconclusive; also: nearly all actives have a fitted effect of over 55% in size; also: potency is read from the fitted curve at half-maximal effect). In outline:
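Stably transfected HaCaT (KeratinoSens), 1,500/well. Test agents in DMSO were applied for 23 h, 37 C/5% CO2. CellTiter-Fluor was incubated 1 h before the fluorescence read.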
(In qHTS, concentration-response curves come from the screen itself.)

The target in test [2] is Gonadotropin-releasing hormone receptor (Homo sapiens) (UniProt P30968). The experiment in a line: Human gonadotropin-releasing hormone receptor (GnRHR) small molecule agonists, calcium flux assay in GnRHR-HEK293 cells (AID 1920063). Also: nearly all actives have a fitted effect of over 35% in size. In outline:
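Stable human GnRHR HEK293 line. 18 h plating, then calcium dye for 1 h at 37 C. Agonist-mode compound addition from DMSO stocks; fluorescence monitored 3 min.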
Background: Calcium assays in cells follow changes in intracellular calcium, usually with a dye or a luminescent sensor.

In test [3] the target is KiSS-1 receptor (Homo sapiens) (UniProt Q969F8). The experiment in a line: Human kisspeptin (KISS1R) small molecule agonists, calcium flux assay in KISS1R-HEK293 cells (AID 1920064; active = well fitted curve in the direction sought with a large enough effect in the repeat runs; an effect the other way counts as inactive or inconclusive). In outline: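 After overnight (18 h) culture at 37 C/5% CO2, human KISS1R-HEK293 cells received calcium dye for 1 h, then test compound; emission at 540 nm (excitation 480 nm) was tracked for 3 min.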
Sequence of KiSS-1 receptor (Homo sapiens) (Q969F8 whole entry, looked up): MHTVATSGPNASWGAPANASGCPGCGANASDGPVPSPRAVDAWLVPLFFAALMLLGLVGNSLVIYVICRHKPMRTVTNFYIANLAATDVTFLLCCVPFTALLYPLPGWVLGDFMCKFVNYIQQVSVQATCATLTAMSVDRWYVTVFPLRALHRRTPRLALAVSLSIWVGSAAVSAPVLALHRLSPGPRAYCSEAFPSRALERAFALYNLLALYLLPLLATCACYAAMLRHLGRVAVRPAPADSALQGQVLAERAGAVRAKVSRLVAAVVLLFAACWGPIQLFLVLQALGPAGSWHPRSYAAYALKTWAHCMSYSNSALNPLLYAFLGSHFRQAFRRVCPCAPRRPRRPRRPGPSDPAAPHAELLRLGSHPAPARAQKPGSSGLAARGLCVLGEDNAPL

A short description of test [4]: G protein-coupled receptor (GPCR) small molecule agonists, calcium flux assay: HEK293 wild type cell line counter screen (AID 1920065). In outline:
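Following 18 h incubation at 37 C/5% CO2, plates got calcium dye for 1 h; compounds, ATP or DMSO were then pinned in and fluorescence followed kinetically (480/540 nm).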

Test [5] can be described thus: p53 small molecule agonists, cell-based qHTS assay with human liver microsomes (AID 1963577).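 Also: p53 response element beta-lactamase reporter cells with liver microsomes plus NADPH.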 In outline: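 Steps: plate p53RE-bla cells, incubate 5 h at 37 C; add compound in DMSO; add microsomes (0.5 mg/mL final) and NADPH (0.5 mg/mL final); incubate 16 h at 37 C; add LiveBLAzer, 2 h RT; read fluorescence.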
Test [6] can be described thus: p53 small molecule agonists, cell-based qHTS assay with rat liver microsomes (AID 1963578). In outline:
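Metabolic activation is supplied by rat liver microsomes with NADPH (each 0.5 mg/mL final). p53RE-bla cells incubate with compound 16 h at 37 C; reporter activity is measured by LiveBLAzer fluorescence.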

Test [7] can be described thus: p53 small molecule agonists, cell-based qHTS assay with human liver microsomes: qHTS cell viability counter screen (AID 1963579). Also: nearly all actives have a fitted effect of over 45% in size. In outline:
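After the 460/530 nm beta-lactamase read, CellTiter-Glo was added to the same wells and luminescence measured after 30 min at room temperature, giving viability of p53RE-bla cells treated 16 h with compounds plus microsomes and NADPH.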

Test [8] in a line: p53 small molecule agonists, cell-based qHTS assay with rat liver microsomes: qHTS cell viability counter screen (AID 1963580). Also: nearly all actives have a fitted effect of over 45% in size. In outline:
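Cytotoxicity counter screen: intracellular ATP read by CellTiter-Glo luminescence in the p53 reporter wells. HCT-116 p53RE-bla cells were treated for 16 h at 37 C alongside rat liver microsomes and NADPH, each 0.5 mg/mL final.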

Test [9] in a line: p53 small molecule agonists, cell-based qHTS assay (AID 1963582; active = well fitted activation curve with a large enough effect in the signal ratio in the repeat runs, not every such curve was filed as active; the % refers to the signal ratio; also: potency is read from the fitted curve at half-maximal effect). In outline:
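Measured: fluorescence from cleaved LiveBLAzer substrate. System: p53RE-bla cells, 16 h compound treatment at 37 C, 2 h substrate step at room temperature.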

Test [10] deals with Muscarinic acetylcholine receptor M1 (Homo sapiens) (UniProt P11229). The experiment in a line: Cholinergic receptor muscarinic 1 (CHRM1) small molecule antagonists, cell-based qHTS assay (AID 1963588). Also: nearly all actives have a fitted effect of over 40% in size. Also: potency is read from the fitted curve at half-maximal effect. In outline:
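Compounds were tested at 15 concentrations in three independent runs. Dye-loaded CHRM1-CHO cells were exposed 5 min at room temperature before stimulation by acetylcholine added at 50nM. Intracellular calcium was read kinetically on FDSS for 3 min.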

Test [11] has the same target. The experiment in a line: Cholinergic receptor muscarinic 1 (CHRM1) small molecule agonists, cell-based qHTS assay (AID 1963589). Also: nearly all actives have a fitted effect of over 35% in size. In outline: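 Kinetic fluorescence (1 s intervals) of calcium-sensitive dye in human M1 CHO cells after compound addition; cells pre-incubated 18 h at 37 C/5% CO2 and dye-loaded 1 h.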
The target in test [12] is Beta-2 adrenergic receptor (Homo sapiens) (UniProt P07550). Description: Adrenergic beta2 receptor (ADRB2) small molecule antagonists, cell-based qHTS assay (AID 1963592). Also: nearly all actives have a fitted effect of over 50% in size. Also: potency is read from the fitted curve at half-maximal effect. In outline:
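Assay format: CHO-ADRB2 cells, 18-20hr seeding at 37C/5% CO2, then compound plus 1nM isoproterenol agonist mix for 0.5hr RT. Homogeneous time-resolved fluorescence cAMP detection after 1hr, expressed as 665/615 nm ratio.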

Test [13] has as its target D(2) dopamine receptor (Homo sapiens) (UniProt P14416). Description: Dopamine D2 receptor (DRD2) small molecule agonists, cell-based qHTS assay (AID 1963594). Also: nearly all actives have a fitted effect of over 35% in size. Also: potency is read from the fitted curve at half-maximal effect. In outline: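 cAMP accumulation in DRD2-HEK293 cells measured by HTRF after 1 h detection; compounds added 10 min before NKH477 (200nM […]) forskolin-analogue stimulation, 30 min at room temperature, with Ro20-1724 present at 0.1 mM final.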

Test [14] shares this target. Description: Dopamine D2 receptor (DRD2) small molecule antagonists, cell-based qHTS assay (AID 1963595; active = well fitted inhibition curve with a large enough effect in the signal ratio in the repeat runs, with a control signal flat; the % refers to the signal ratio). In outline: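 Cells were plated and grown for 24 h at 37 °C. Ro20-1724 (0.1 mM final) went in first, then compound for 10 min. NKH477 (200 nM) with quinpirole (12 nM) followed for 30 min at RT, then HTRF detection reagents for 1 h.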
A short description of test [15]: p53 small molecule agonists, cell-based qHTS assay: qHTS cell viability counter screen (AID 1963581). Also: nearly all actives have a fitted effect of over 45% in size. Also: potency is read from the fitted curve at half-maximal effect. In outline: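 qHTS counter screen: 16 h compound exposure at 37 C of p53RE-bla HCT-116 cells (4,000 per well, seeded 5 h prior), cell viability by ATP luminescence.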
For test [16], the target named is 5-hydroxytryptamine receptor 2A (Homo sapiens) (UniProt P28223). Description: 5-hydroxytryptamine receptor 2A (HTR2A) small molecule antagonists, cell-based qHTS assay (AID 1963586). Also: nearly all actives have a fitted effect of over 45% in size. In outline:
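CHO cells stably expressing human HTR2A were plated for 18 h at 37 C, then loaded with calcium dye for 1 h. Compounds were preincubated 5 min at room temperature before DOI (4 nM solution) was added. Kinetic fluorescence was read for 3 min.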

Test [17] has the same target. The experiment in a line: 5-hydroxytryptamine receptor 2A (HTR2A) small molecule agonists, cell-based qHTS assay (AID 1963587). Also: nearly all actives have a fitted effect of over 30% in size. In outline: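 Kinetic calcium-flux fluorescence (2 min, 1 sec intervals) after compound addition in agonist mode. HTR2A-CHO cells were cultured 18 h, then dye-loaded 1 h at 37 C.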
Test [18] in a line: cAMP Responsive Elements (CRE) small molecule agonists, cell-based qHTS assay (AID 1963590). In outline: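 Test agents in DMSO were incubated 3 h at 37 C/5% CO2 with CRE-bla HEK 293T cells seeded 18 h earlier; LiveBLAzer B/G FRET substrate was added and read after 2 h at room temperature.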
Test [19] can be described thus: cAMP Responsive Elements (CRE) small molecule antagonists, cell-based qHTS assay (AID 1963591; active = well fitted inhibition curve with a large enough effect in the signal ratio in the repeat runs, not every such curve was filed as active; the % refers to the signal ratio). In outline:
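Reporter line CRE-bla HEK 293T in dialyzed-FBS DMEM; cells preincubated 18 h, treated 3 h with compound plus NKH477 (0.25 uM final); LiveBLAzer FRET, 2 h RT.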

Test [20] concerns the target Beta-2 adrenergic receptor (Homo sapiens) (UniProt P07550). The experiment in a line: Adrenergic beta2 receptor (ADRB2) small molecule agonists, cell-based qHTS assay (AID 1963593).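 Also: CHO cells stably overexpressing human ADRB2.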 In outline:
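CHO cells stably over-expressing ADRB2 were plated overnight at 37C, then dosed with compounds plus a stimulation mix containing 100uM IBMX and 25uM Ro-20-1724 for 0.5hr at room temperature. cAMP was measured by HTRF competition, 1hr.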

Records with an inconclusive call do not appear. Active and inactive are the calls of the source. Unless noted, calls follow the shape of the full dose curve.

Sequence of 5-hydroxytryptamine receptor 2A (Homo sapiens) (P28223 whole entry, looked up): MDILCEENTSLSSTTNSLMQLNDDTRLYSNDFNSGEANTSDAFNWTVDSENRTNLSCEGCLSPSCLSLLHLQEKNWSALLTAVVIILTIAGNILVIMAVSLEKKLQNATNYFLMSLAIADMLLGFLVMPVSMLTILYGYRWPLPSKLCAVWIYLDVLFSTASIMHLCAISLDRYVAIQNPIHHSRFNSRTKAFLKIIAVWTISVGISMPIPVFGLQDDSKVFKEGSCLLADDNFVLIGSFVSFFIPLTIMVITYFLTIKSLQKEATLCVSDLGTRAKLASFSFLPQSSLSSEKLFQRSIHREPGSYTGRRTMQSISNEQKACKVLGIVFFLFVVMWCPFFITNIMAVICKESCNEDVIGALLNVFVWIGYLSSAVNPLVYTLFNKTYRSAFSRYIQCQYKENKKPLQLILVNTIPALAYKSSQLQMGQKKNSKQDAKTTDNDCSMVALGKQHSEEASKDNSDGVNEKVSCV
Sequence of D(2) dopamine receptor (Homo sapiens) (P14416 whole entry, looked up): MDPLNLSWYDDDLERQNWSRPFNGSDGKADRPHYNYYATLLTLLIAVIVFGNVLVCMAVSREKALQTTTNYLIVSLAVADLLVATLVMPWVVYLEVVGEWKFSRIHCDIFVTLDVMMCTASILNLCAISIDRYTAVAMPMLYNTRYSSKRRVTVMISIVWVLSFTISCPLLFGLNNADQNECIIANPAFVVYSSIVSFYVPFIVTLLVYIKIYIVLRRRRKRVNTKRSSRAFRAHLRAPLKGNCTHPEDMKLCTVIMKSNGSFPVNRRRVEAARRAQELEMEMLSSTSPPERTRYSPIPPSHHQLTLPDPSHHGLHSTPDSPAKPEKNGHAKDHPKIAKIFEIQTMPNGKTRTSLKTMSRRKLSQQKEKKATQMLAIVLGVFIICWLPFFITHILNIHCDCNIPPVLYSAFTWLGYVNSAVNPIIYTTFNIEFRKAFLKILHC
Sequence of Beta-2 adrenergic receptor (Homo sapiens) (P07550 whole entry, looked up): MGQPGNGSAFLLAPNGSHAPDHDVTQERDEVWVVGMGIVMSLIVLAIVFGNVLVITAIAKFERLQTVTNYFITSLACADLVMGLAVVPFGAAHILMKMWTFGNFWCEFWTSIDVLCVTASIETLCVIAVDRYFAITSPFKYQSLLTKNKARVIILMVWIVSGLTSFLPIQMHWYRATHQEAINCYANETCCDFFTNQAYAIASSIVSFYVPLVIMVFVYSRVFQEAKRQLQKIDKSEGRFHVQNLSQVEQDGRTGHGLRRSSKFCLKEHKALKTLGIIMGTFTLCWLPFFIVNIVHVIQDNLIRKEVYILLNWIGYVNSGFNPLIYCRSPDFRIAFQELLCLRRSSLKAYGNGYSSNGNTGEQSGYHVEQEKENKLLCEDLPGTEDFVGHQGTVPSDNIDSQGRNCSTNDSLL
Sequence of Gonadotropin-releasing hormone receptor (Homo sapiens) (P30968 whole entry, looked up): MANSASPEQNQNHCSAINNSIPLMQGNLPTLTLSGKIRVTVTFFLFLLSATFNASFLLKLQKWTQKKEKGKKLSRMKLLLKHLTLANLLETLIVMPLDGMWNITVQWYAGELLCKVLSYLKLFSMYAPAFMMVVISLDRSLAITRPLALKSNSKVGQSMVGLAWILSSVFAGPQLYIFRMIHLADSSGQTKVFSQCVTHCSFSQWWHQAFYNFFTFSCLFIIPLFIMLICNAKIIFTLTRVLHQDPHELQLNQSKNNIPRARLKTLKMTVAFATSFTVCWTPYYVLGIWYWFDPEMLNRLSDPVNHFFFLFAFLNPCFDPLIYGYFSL
Sequence of Muscarinic acetylcholine receptor M1 (Homo sapiens) (P11229 whole entry, looked up): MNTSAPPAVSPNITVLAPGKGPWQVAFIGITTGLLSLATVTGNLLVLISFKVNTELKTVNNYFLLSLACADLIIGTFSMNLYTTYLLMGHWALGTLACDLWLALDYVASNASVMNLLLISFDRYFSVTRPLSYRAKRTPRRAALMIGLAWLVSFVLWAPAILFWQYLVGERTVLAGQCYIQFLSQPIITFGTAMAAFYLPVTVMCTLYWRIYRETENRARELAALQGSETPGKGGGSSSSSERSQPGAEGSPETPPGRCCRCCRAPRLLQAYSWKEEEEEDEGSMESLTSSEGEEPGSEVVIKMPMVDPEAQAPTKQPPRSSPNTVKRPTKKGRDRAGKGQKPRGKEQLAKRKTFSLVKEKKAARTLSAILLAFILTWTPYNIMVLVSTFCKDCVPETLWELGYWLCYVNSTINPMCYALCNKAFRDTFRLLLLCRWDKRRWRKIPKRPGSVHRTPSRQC

Consider `O=S(c1cc(Cl)cc(Cl)c1O)c1cc(Cl)cc(Cl)c1O`, for which the Potency in test [1] was 23.7 µM (active); in test [9], 17.8 µM (active). Moreover, the Potency result in test [2], in test [3], in test [4], in [5], in [6] and in test [7] was “inactive” in each case. For the same compound, the Potency entry in [8], in test [10], in test [11], in test [12], in test [13] and in test [14] was “inactive” each time.
For the compound `CC/C=C\CCCCCO`, the Potency result in test [1], in test [2], in test [3], in test [4], in [5] and in [6] was “inactive” in each case. In addition, the Potency result in test [7], in test [15], in test [9], in [16], in test [17] and in [10] was “inactive” in each case. In addition, the Potency entry in [11], in test [18], in [19], in [12], in test [20] and in [13] was “inactive” in each case. In addition, the Potency entry in test [14] was “inactive”.
Consider `NC1=NCC2c3ccccc3Cc3ccccc3N12` (stereo unspecified), for which the Potency entry in [1], in [2], in [3], in test [4], in test [5] and in test [6] was “inactive” throughout. Besides, the Potency result in [7], in [8], in [9], in test [17], in test [10] and in test [11] was “inactive” in each case. Besides, the Potency result in test [18], in test [19], in test [12] and in [14] was “inactive” each time. For the same compound, the Potency in test [13] was 4.92 µM (active).
As for `CCOC(=O)c1ccc(C2CCC(NC[C@H](O)COc3ccc(O)c(NS(C)(=O)=O)c3)CC2)cc1` (stereo partly specified), the Potency in test [1] was 56.4 µM (active); in [10] it was 8.69 µM (active); in test [12], 7.96 µM (active); in [13], 0.0796 µM (active). For the same compound, the Potency result in test [2], in test [3], in test [4], in test [5], in test [6] and in [7] was “inactive” throughout. In addition, the Potency result in test [8], in test [15], in [17], in [11] and in [14] was “inactive” each time.
Consider `O=C(Nc1ccc(Oc2ccc(Cl)cc2)c(Cl)c1)c1cc(I)cc(I)c1O`, for which the figures for the Potency in test [1] and in test [15] were 26.6 µM (active) and 5 µM (active), respectively. For the same compound, the Potency result in test [2], in test [3], in test [4], in test [5], in [6] and in test [7] was “inactive” throughout. The Potency result in [8], in test [16], in test [17], in test [10], in test [11] and in test [19] was “inactive” each time. Besides, the Potency entry in [12], in test [13] and in test [14] was “inactive” throughout.
Take `CCCCCSCCCCC`: the Potency result in [1], in [2], in [3], in test [4], in test [5] and in test [6] was “inactive” each time. In addition, the Potency entry in test [7], in test [8], in test [15], in test [16], in test [17] and in test [10] was “inactive” each time. Moreover, the Potency result in test [11], in test [19], in test [12], in [13] and in [14] was “inactive” throughout.
As to `CCN(CC)CCOC(=O)C(c1ccccc1)C1CCCCC1` (stereo unspecified), the Potency entry in [1], in test [2], in test [3], in test [4], in test [5] and in [6] was “inactive” in each case. The Potency entry in test [7], in test [8], in test [11], in [19], in [12] and in test [20] was “inactive” each time.
On to `CN(C)CCCN1c2ccccc2Sc2ccc(Cl)cc21`, for which, in test [1], the Potency was 54.5 µM (active). The Potency entry in test [2], in test [3], in [4], in test [5], in [6] and in test [7] was “inactive” throughout. Further, the Potency result in [8], in [12] and in [13] was “inactive” in each case.
